In all, about 33,000 sequences were measured (“E-score (-0.5 to 0.5)”: median about -0.013, highest 2% from about 0.3 on). The entries come from a sample that favours the highest values as a whole.
Each sequence was assayed against T1, Msn1 (UniProt P22148) (assay: PBM E-score (8-mer binding enrichment) (E-score (-0.5 to 0.5)); higher = stronger / more preferred TF binding). Conditions: protein concentration: 200 nM; construct: GST-full length.
T1 sequence: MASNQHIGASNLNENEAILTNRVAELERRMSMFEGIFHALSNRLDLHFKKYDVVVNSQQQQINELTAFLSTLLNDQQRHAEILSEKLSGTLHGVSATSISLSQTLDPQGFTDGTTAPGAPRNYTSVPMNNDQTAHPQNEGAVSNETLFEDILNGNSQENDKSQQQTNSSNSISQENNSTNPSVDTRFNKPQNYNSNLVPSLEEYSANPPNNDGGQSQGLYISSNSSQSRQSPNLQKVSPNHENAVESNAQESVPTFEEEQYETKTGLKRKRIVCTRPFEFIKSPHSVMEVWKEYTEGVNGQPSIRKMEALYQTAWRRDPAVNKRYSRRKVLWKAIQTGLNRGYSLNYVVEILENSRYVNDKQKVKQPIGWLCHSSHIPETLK
Experimental: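 Universal 'all 10-mer' protein binding microarrays (Agilent AMADID 015681) probed with GST-tagged S. cerevisiae TFs (full-length or DBD) made by in vitro transcription/translation (PURExpress), about 100-200 nM. Bound TF was detected with fluorescent anti-GST. Each ungapped 8-mer (which stands for itself and its reverse complement) is scored by the PBM enrichment score (E-score), a modified Wilcoxon-Mann-Whitney statistic from -0.5 to +0.5, computed with the Universal PBM Analysis Suite. Scale: above 0.35 generally sequence-specific binding.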

| Sequence | PBM E-score |
| --- | --- |
| AACAGAGT | 0.128 |
| GGTGAGAC | 0.0221 |
| TACGGGGA | -0.11 |
| ATTGTCTG | 0.34 |
| ATGTCTCA | 0.446 |
| ACCATGTC | 0.218 |
| GAGTACTA | 0.198 |
| GACAAGCA | 0.278 |
| AACAAGAC | 0.135 |
| ACATATTC | 0.34 |
| TCAGGAGA | -0.0143 |
| AGTGCTCA | -0.229 |
| GCCTTTGA | 0.0544 |
| CGGCAGCC | -0.118 |
| ACTGTCGG | -0.0418 |
| CGGCCGAC | 0.194 |
| CACACAAA | 0.115 |
| TAGGGTGA | -0.1 |
| ACCCGAAG | -0.0262 |
| ATTAGCTA | -0.086 |
| GCCAAAGC | -0.0464 |
| CACAGGAA | 0.0261 |

| Sequence | PBM E-score |
| --- | --- |
| AATGTACA | 0.294 |
| ACAAATTA | 0.357 |
| ACATTTCC | 0.329 |
| TGGTACAA | 0.386 |
| ATACAATC | -0.0273 |
| ACGGACCA | 0.0706 |
| CTAGTAGC | -0.165 |
| CGACAACC | 0.0461 |
| AAGGACCT | 0.0694 |
| CAATGCAG | -0.0326 |
| CCAATGAC | -0.00959 |
| TCGGCCGA | 0.31 |
| ATCCGAAA | 0.057 |
| GTGGACTA | 0.144 |
| ACGTCATA | 0.235 |
| CTAATGTC | 0.378 |
| CGCCCTTA | -0.0904 |
| AAAAAATC | 0.105 |
| GCACAAAC | 0.0596 |
| AAGGACAT | 0.49 |
| ATTAGACA | 0.295 |
| AATAATAG | -0.0638 |

| Sequence | PBM E-score |
| --- | --- |
| GGACCGGA | 0.113 |
| CGACTTTA | 0.201 |
| ACTCCCTC | -0.312 |
| CTCCTTAA | -0.0988 |
| GAGACGAA | -0.0182 |
| GTGTCTGA | 0.185 |
| GCCCATGA | -0.081 |
| GCGACAAA | 0.355 |
| TGGGTCAA | -0.0713 |
| ACGGGACA | 0.384 |
| GCACCTTA | 0.00327 |
| CTTATGTC | 0.374 |
| AGCTTGTC | 0.168 |
| AATTGTTC | 0.245 |
| AGAGACAG | 0.0165 |
| GGCACTAC | -0.284 |
| CCAGACAA | 0.258 |
| AATTGTCC | 0.488 |
| AAAAAGTG | -0.0627 |
| GACTCATC | -0.0489 |
| ACTAGCTG | 0.0299 |
| CCAACGGA | -0.08 |

| Sequence | PBM E-score |
| --- | --- |
| CATATTAA | 0.32 |
| CCGCTCGA | -0.143 |
| GATTCACC | -0.145 |
| GAGTTCCC | 0.0462 |
| TAGACTAA | -0.0893 |
| TATGTAAA | 0.0978 |
| ACAAAATC | 0.352 |
| ATGTCTCG | 0.333 |
| ATCGGACC | 0.0183 |
| TACTTCAA | 0.16 |
| CCACCCAG | -0.0137 |
| ATCTTGCG | -0.0566 |
| ACGTTAGT | 0.0228 |
| ACGGACTC | 0.00234 |
| TTAGATAA | 0.0312 |
| GCTCTGCC | -0.281 |
| AACATTAC | -0.108 |
| CCGACAAG | 0.13 |
| AGCCAGAC | -0.072 |
| CACAAACC | -0.135 |
